The source made the active and inactive calls. The calls were made as follows: active = hit-call score of the fitted dose curve at least 0.9, where 1 is the maximum; inactive = score below 0.9.
What follows are compounds tested on Forkhead box O1 (FOXO1), FOXO1 (gene 2308) (assay: LTEA_HepaRG_FOXO1: Life Technologies and Expression Analysis (LTEA) Assay for Forkhead box O1 (FOXO1) using HepaRG (AID 2283456)). Settings: mRNA level, 48 h; actives raise or lower the signal.
Method in brief: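 Differentiated human HepaRG cells in serum-free induction medium were exposed in duplicate for 48 h to eight half-log concentrations (top 100 uM, 0.5% DMSO). FOXO1 mRNA was measured by TaqMan qRT-PCR, normalised to ACTB, GAPDH and POLR2A, and fitted bidirectionally against DMSO.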

SMILES | outcome | AC50
COc1ccc(-n2nc(C(F)F)cc2-c2ccc(S(C)=O)cc2)cc1 (configuration not stated) | inactive | 
CCOCCO | inactive | 
O=C(NS(=O)(=O)/C=C/c1ccccc1)c1ccc(F)cc1Cl | inactive | 
CCCCCCCCCCCCCCCO | inactive | 
CCOC(=O)COc1ccc2c(c1)CC(NCC(O)c1cccc(Cl)c1)CC2 (configuration not stated) | inactive | 
CCCCCCCCO | inactive | 
CC(C)c1cccc(C(C)C)c1N1C(=O)c2ccc(O)cc2C1=O |  | 83.9 µM (active)
CNCc1ccc(NC(=O)c2c[nH]c3c2C(=O)CCC3)cc1 | inactive | 
CN(C)c1ccc(N=NS(=O)(=O)O)cc1 | inactive | 
O=C(O)CCN(C1(C(=O)NO)CCCC1)S(=O)(=O)c1ccc(Oc2ccc(F)cc2)cc1 | inactive | 

The compounds below were run on growth arrest and DNA damage 45 (GADD45A), GADD45A (gene 1647) (assay: LTEA_HepaRG_GADD45A: Life Technologies and Expression Analysis (LTEA) Assay for growth arrest and DNA damage 45 (GADD45A) using HepaRG (AID 2283458)). Settings: mRNA level, 48 h; actives raise or lower the signal.
Method in brief: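 Human HepaRG liver cells are treated in duplicate for 48 h with chemicals in 0.5% DMSO, highest concentration 100 uM. Expression is read by qRT-PCR and analyzed in both directions against vehicle.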

SMILES | outcome | AC50
CC1(C)C(=O)N(Br)C(=O)N1Br | inactive | 
CC(=O)OCCC(C)C | inactive | 
CC(=O)c1ccc2c(c1)[C@H](NC(=O)c1ccc(F)cc1)[C@@H](O)C(C)(C)O2 | inactive | 
O=C(CCCCCCCCc1cccnc1)N1CCC(C=C(c2ccccc2)c2ccccc2)CC1 |  | 26.9 µM (active)
Cn1cnc([N+](=O)[O-])c1Sc1ncnc2nc[nH]c12 | inactive | 
C1=CCCC=CCCC=CCC1 | inactive | 
O=c1[nH]c2ccc(S(=O)CCN3CCC(Cc4ccc(F)cc4)CC3)cc2o1 (configuration not stated) | inactive | 
Cn1c(=O)c2c(ncn2C)n(C)c1=O | inactive | 
O=C1OC(=O)C2C3C=CC(C3)C12 (configuration not stated) | inactive | 
CC(C)=CCCC(C)CCO (configuration not stated) | inactive | 
Cn1c(=O)cc(Oc2ccc(F)cc2F)c2cnc(NCC(C)(C)O)nc21 | inactive | 
CC(C)CC(C)(O)C#CC(C)(O)CC(C)C (configuration not stated) | inactive | 
